Experimental data as given in PubChem BioAssay (NCATS).
Records with an inconclusive call do not appear. Where a call stands in place of a potency, no number is given. A number with no mark means an inactive call. The source made the active and inactive calls. Calls follow the shape of the dose curve; as a rule, active = well fitted curve in the direction sought with a large enough effect; inconclusive = small, poorly fitted or top-dose-only effect, or another doubt; inactive = no such curve, though single readings can be large; an effect the other way counts as inactive or inconclusive. Where a SMILES comes first, the peptide text is derived from it. The star is where a group is joined. βNA = c1ccc2cc(N*)ccc2c1; Cbz = O=C(OCc1ccccc1)*; CH2F = FC*

What was measured:
[1] = biological target: Calcium and integrin-binding protein 1 (Homo sapiens) (UniProt Q99828); assay: Primary qHTS for Identification of Calcium Integrin Binding Protein 1 (CIB1) Competitor (AID 1508620);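 also: GST tagged CIB1 binding a fluorescein labelled alphaIIb integrin peptide tracer; top concentration of the series differs between compounds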
How it was run: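 Fluorescence polarization competition: GST-tagged CIB1 (1 uM final) preincubated with compound 15 min at room temperature, then FITC-labelled alphaIIb peptide (100 nM final) added. After 15 min at room temperature, polarization read at Ex 480/Em 540.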

[2] = Primary qHTS for inhibitors of nuclear receptor binding SET domain protein 2 (NSD2) in an isogenic RCH-ACV NSD2 p.E1099K mutant (9B) (AID 1645876); also: nearly all actives have a fitted effect of over 70% in size
[3] = Primary qHTS for inhibitors of nuclear receptor binding SET domain protein 2 (NSD2) in an RCH-ACV wild type WT cells (2C) (AID 1645877); also: nearly all actives have a fitted effect of over 70% in size; also: potency is read from the fitted curve at half-maximal effect

Sequence of Calcium and integrin-binding protein 1 (Homo sapiens) (Q99828 whole entry, looked up): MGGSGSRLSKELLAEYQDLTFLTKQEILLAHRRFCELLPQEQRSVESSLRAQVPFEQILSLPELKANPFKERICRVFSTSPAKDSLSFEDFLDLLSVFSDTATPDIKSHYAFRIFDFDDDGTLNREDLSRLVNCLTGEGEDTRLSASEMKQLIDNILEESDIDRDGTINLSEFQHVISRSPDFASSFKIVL

SMILES	Potency [1]	Potency [2]	Potency [3]	activity change, negative = viability loss [2]	activity change, negative = cell killing [3]
CC(=O)O[C@@]1(C)[C@@H]2CC(=C(C)C)C(=O)C[C@@]2(C)CC[C@H]1OC(=O)C1(C)OC1C (some centres undefined)	inactive	inactive	inactive		
NC(=O)C(O[C@@H]1O[C@H](CO[C@@H]2O[C@H](CO)[C@@H](O)[C@H](O)[C@H]2O)[C@@H](O)[C@H](O)[C@H]1O)c1ccccc1 (some centres undefined)	inactive	inactive	inactive		
CC1=CC(=O)C(=C(C)C)CC2C(C)(O)CCC12O (centres undefined)	inactive	inactive	inactive		
CC(C)CC[C@@H](O)[C@](C)(O)[C@H]1CC[C@@]2(O)C3=CC(=O)[C@@H]4C[C@@H](O)[C@@H](O)C[C@]4(C)[C@H]3CC[C@]12C	inactive	inactive	inactive		
CC1=C2C[C@@]3(C)C(CCC[C@@H]3C)C(O)C2(O)OC1=O (some centres undefined)	inactive	inactive	23 µM (active)		
C[C@@H]1O[C@@H](O[C@H]2[C@H](Oc3cc(O)c(C(=O)CCc4ccc(O)cc4)c(O)c3)O[C@H](CO)[C@@H](O)[C@@H]2O)[C@H](O)[C@H](O)[C@H]1O	inactive	inactive	inactive		
C[C@]1(O)CC[C@@H]2C(C(=O)O)=CO[C@@H](O[C@@H]3O[C@H](CO)[C@@H](O)[C@H](O)[C@H]3O)[C@@H]21	inactive	inactive	inactive		
CC(=O)OCC1=CCC2C(C)(C)CCCC2(C)C12CCC(C)(CC(=O)O)O2 (centres undefined)	inactive	inactive	inactive		
O=C(CCc1ccccc1)c1c(O)c([C@@H]2O[C@H](CO)[C@@H](O)[C@H](O)[C@H]2O)c(O)c([C@@H]2O[C@H](CO)[C@@H](O)[C@H](O)[C@H]2O)c1O	inactive	inactive	inactive		
COc1cc(C(=O)OCC2=CCC3C(C(=O)O)=COC(O[C@@H]4O[C@H](CO)[C@@H](O)[C@H](O)[C@H]4O)C23)ccc1O (some centres undefined)	inactive	inactive	inactive		
CC(C)CC(NC(=O)OCc1ccccc1)C(=O)NC(CC(C)C)C(=O)NC(CCC(=O)O)C(=O)Nc1ccc2ccccc2c1 (stereo not drawn) (Cbz-Leu-Leu-Glu-βNA; configuration not given here)	inactive	inactive	inactive		
C/C=C(/C)C(=O)O[C@H]1C[C@]2(C)O[C@@H]2[C@@H](OC(C)=O)[C@@]2(C)CC[C@@](O)(C(C)C)[C@H]12	inactive	inactive	inactive		
CC1(C)CC[C@]2(C(=O)O)CC[C@]3(C)C(=CCC4[C@@]5(C)C(=O)C[C@H](O)[C@@](C)(CO)C5CC[C@]43C)[C@@H]2C1 (some centres undefined)	inactive	inactive	inactive		
CC1CC(O)/C=C/C(O)/C=C\C(=O)O1 (centres undefined)	inactive	inactive	inactive		
COC(=O)C1=COC(OC2OC(CO)C(O)C(O)C2O)C2C(COC(=O)/C=C/c3ccc(O)cc3)C(O)C(O)C12 (centres undefined)	inactive	inactive	inactive		
COc1ccc(C2OCC3C(c4cc(OC)c5c(c4)OCO5)OCC23)cc1OC (centres undefined)	inactive	inactive	inactive		
COC(=O)C1(C)CCCC2(C)c3ccc(C(C)C)cc3C(O)C(O)C12 (centres undefined)	inactive	inactive	inactive		
C=C(C)[C@@]1(O)C[C@@]2(C)C(=CC1=O)CC[C@@H](O)[C@@H]2C	inactive	inactive	inactive		
CC(C)c1c(NC(=O)Nc2ccc(Cl)cc2)c(=O)n(-c2ccccc2)n1C	inactive	inactive	inactive		
CC(=O)O[C@H]1[C@H](O[C@H]2CC[C@]34C[C@]35CC[C@]3(C)[C@@H]([C@@]6(C)CC[C@@H](C(C)(C)O)O6)[C@@H](O)C[C@@]3(C)[C@@H]5C[C@H](O[C@@H]3O[C@H](CO)[C@@H](O)[C@H](O)[C@H]3O)[C@H]4C2(C)C)OC[C@@H](OC(C)=O)[C@@H]1O	inactive	inactive	inactive		
CC(C)C1NC(=O)CNC(=O)C2CCCN2C(=O)C(Cc2c[nH]c3ccccc23)NC(=O)CNC(=O)C(Cc2ccc(O)cc2)NC(=O)CNC1=O (centres undefined) (cyclo(GVGYGWP); configuration not given here)	inactive	inactive	inactive		
C=C(C(=O)O)[C@@H]1CC[C@@]2(C)CC[C@@H](O)C(=C)C2C1 (some centres undefined)	inactive	inactive	inactive		
COC(=O)CC[C@H](NC(=O)[C@H](CC(C)C)NC(=O)OCc1ccccc1)C(=O)N[C@@H](Cc1cnc[nH]1)C(=O)N[C@@H](CC(=O)OC)C(=O)CF (Cbz-LE(OMe)HD(OMe)-CH2F)	inactive			-7.97% [at 9.23 µM]	-7.81% [at 9.23 µM]
